# Measured values as given in publication PMC4336329 (PLoS ONE, 2015).
# Among all 310,000 compounds or so, about 2,200 (0.71%) showed an effect of 50% or more. The effect is printed as a negative number. The full list was thinned out, with strong results kept by preference.
# Biological target: human ether-à-go-go-related gene (hERG) potassium channel (human, UniProt Q12809)
# Assay: primary screen, population patch clamp on CHO cells stably expressing hERG; higher = less effect of the substance
# Sequence of human ether-à-go-go-related gene (hERG) potassium channel (Q12809 whole entry, looked up): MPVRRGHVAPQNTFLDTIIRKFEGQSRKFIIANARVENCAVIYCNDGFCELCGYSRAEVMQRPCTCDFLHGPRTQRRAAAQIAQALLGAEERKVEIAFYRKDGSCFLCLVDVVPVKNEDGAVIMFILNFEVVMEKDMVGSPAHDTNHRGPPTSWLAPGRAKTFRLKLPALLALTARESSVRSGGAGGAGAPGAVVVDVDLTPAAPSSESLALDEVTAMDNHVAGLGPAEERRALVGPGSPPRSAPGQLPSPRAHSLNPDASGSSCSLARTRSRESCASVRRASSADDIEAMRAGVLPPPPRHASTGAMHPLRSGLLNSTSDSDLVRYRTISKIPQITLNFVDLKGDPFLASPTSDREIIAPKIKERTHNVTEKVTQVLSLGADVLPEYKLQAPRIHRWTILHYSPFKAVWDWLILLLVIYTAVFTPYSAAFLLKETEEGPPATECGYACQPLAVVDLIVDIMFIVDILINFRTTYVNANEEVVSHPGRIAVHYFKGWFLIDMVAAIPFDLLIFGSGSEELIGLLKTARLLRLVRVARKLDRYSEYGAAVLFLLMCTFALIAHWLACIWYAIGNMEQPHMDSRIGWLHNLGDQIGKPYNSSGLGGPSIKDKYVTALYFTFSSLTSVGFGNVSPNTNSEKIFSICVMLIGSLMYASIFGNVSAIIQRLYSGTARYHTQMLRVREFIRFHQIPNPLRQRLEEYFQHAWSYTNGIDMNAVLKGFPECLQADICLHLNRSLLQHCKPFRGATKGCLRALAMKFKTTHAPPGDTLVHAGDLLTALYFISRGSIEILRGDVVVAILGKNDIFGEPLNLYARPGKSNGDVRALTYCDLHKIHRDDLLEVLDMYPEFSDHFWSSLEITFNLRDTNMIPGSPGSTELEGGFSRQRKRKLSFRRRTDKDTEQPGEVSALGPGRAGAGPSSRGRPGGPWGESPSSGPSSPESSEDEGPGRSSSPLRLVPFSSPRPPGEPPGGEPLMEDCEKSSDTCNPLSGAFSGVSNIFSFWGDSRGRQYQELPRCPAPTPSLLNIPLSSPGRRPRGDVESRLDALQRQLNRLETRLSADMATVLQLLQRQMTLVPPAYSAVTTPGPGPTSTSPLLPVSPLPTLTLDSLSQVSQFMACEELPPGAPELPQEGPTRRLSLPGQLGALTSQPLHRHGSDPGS
row,Compound,"hERG current change (%, negative = inhibition) at 1uM [%]"
1,CCOc1ccc(C(=O)NC(=S)Nc2ccccc2N2CCCCC2)cc1[N+](=O)[O-],8.22
2,Cc1ccc(OCC(=O)NC(=S)Nc2ccc(Br)c(C)n2)cc1,5.89
3,COc1ccc(C2CCCN2C(=S)Nc2cccc(Cl)c2C)cc1OC (centres unmarked),2.08
4,Cc1ccc(C(=O)N/C(=C/c2ccccc2F)C(=O)NCCCn2ccnc2)cc1,-22.5
5,CC(=O)c1ccc(OCCCC(=O)Nc2cccc(S(=O)(=O)N3CCCCC3)c2)cc1,-3.68
6,CCOc1ccc(NC(=O)CCN2CCN(c3ccccc3)CC2)cc1,3.48
7,COc1ccc(CNC(=O)C2(CC3CC(c4ccccc4)=NO3)CCN(C(=O)CCCCCBr)CC2)cc1 (centres unmarked),-60.3
8,Cc1ccc(C(=O)N/C(=C/c2ccc(C(C)C)cc2)C(=O)NCCCN2CCOCC2)cc1,-22
9,O=C(NC1CC2CCCC(C1)N2Cc1ccccc1)c1cccc(F)c1 (centres unmarked),-29.8
10,O=C(Nc1c(F)c(F)c(F)c(F)c1F)C1CCCCC1,5.93
11,Cn1c(CCN2CCCCC2)nc2cc(NC(=O)COc3ccc(Cl)cc3)ccc21,-89.6
12,N#Cc1ccc(C(=O)Nc2nc(-c3cccs3)c(C(=O)C(F)(F)F)s2)cc1,-18.6
13,O=C(N=C1SC2CS(=O)(=O)CC2N1CCc1ccccc1)C1CC1 (centres unmarked),9.32
14,Nc1nc(SCC(=O)c2ccc([N+](=O)[O-])cc2)n[nH]1,1.72
15,CCN1CCN(CCCNC(=O)CCc2nc(-c3ccc(OC)cc3)no2)CC1,6.54
16,COc1ccc(C(=O)Nc2ccc(S(=O)(=O)N3CCCCC3)cc2)cc1OC,-0.152
17,CC(=O)c1ccc(-c2ccc(C(=O)NC3CC(C)(C)NC(C)(C)C3)o2)cc1,-71.1
18,C/C(=N\Nc1nc2ccccc2[nH]1)c1ccccn1,-55.5
19,Cc1ccccc1CN1C[C@@H]2C[C@@H](c3cn[nH]c3-c3ccc(F)cc3)N3CCC[C@@]23C1=O,-12.9

row,Compound,"hERG current change (%, negative = inhibition) at 1uM [%]"
1,CCC(CC)NCCOC(=O)c1ccc([N+](=O)[O-])cc1,-3.41
2,Cc1cc(C)nc(SCC(=O)c2ccc(O)c(O)c2)n1,16
3,COc1ccc(C)cc1S(=O)(=O)N(CC(=O)N1CCCC1)c1ccc(C)cc1,-25.1
4,O=C(c1cncc(Br)c1)N1CCN(c2ccc(N3CCOCC3)nn2)CC1,9.87
5,COc1ccc(S(N)(=O)=O)cc1C(=O)NCCCN1CCN(c2ccccc2OC)CC1.CS(=O)(=O)O,4.07
6,O=C(NCCN1CCOCC1)/C(=C\c1ccc(F)cc1)NC(=O)c1ccccc1,-51.7
7,COc1ccc(Cn2c(C)nc3ccc([N+](=O)[O-])cc3c2=O)cc1,5.96
8,COc1ccc(NC(=O)NCCCN2CCN(c3ccccc3F)CC2)cc1,-5
9,N#Cc1cccc(NC(=O)COc2ccc(-n3ccnc3)cc2)c1,-51
10,Cc1ccc(-n2ncc3c2CC(C)(C)CC3NC(=O)c2cc[n+]([O-])cc2)cc1 (centres unmarked),-62.7
11,O=C(CN1CCCC1)Nc1ccc(F)cc1,16.6
12,COc1ccc(C[C@@H]2CN3C(=NC[C@@H]3Cc3ccc(O)cc3)N2C[C@H](C)NC(=O)CCC2CCCCC2)cc1,-64.6
13,C/C(=N/N1CCN(c2ccccc2)CC1)c1cccc([N+](=O)[O-])c1,8.81
14,O=c1[nH]c(Cn2nnc(-c3ccccc3)n2)nc2scc(-c3ccccc3)c12,13.1
15,CCO[C@@H]1OC(C(=O)N2CCN(C)CC2)=C[C@H](c2csc3ccccc23)[C@H]1CCCO,0.669
16,Cc1cc(C(=O)N2CCCC(N3CCN(c4ccccc4C)CC3)C2)n(C)n1 (centres unmarked),-87.7
17,O=C(O)CCC(=O)NCc1cn(-c2ccccc2)nc1-c1cccc(Br)c1,9.76
18,CCN1CCN(CCc2nc3cc([N+](=O)[O-])ccc3n2C)CC1,-1.88
19,O=C(CCN1CCN(c2ccccc2)CC1)N/N=C/c1ccccc1O,9.66

row,Compound,"hERG current change (%, negative = inhibition) at 1uM [%]"
1,COc1ccc(NC(=O)[C@@H](NC(=O)N2C[C@H]3C[C@@H](C2)c2cccc(=O)n2C3)C(C)C)cc1,8.5
2,O=C(CN1CCCCCC1)Nc1ccc(Cl)cc1F,14.6
3,COCCNC(=S)N(CCN(C)C)Cc1cc2cc3c(cc2[nH]c1=O)OCO3,15.5
4,COc1cccc(-c2c(-c3cc(OC)cc(OC)c3)n(C)c3ccc(-c4ccc5[nH]ccc5c4)cc23)c1,11.8
5,Cl.Clc1cccc(CN2C3=NCCCN3c3ccccc32)c1,-46.2
6,Cc1cc(Cl)c2oc(C(=O)N3CCN(c4cccc(C)n4)CC3)c(C)c2c1,14
7,COc1ccc(-n2c(CNC(=O)COc3ccc(Cl)cc3)n[nH]c2=S)cc1,16.9
8,Cn1c(=O)n(C)c2cc(N3CCCC3)c(NC(=O)c3cccc(F)c3)cc21,10.3
9,Cc1ccc2nc3c(c(N)c2c1)CCN3c1ccccc1.O=C(O)C(=O)O,-2.46
10,CCCNC(=O)C1CC(=O)N(c2ccc(OCC(=O)Nc3cccc(C)c3C)cc2)C1 (centres unmarked),11
11,CCOC(=O)C1CCCN(c2nc(C)nc3c2oc2ccccc23)C1.Cl (centres unmarked),8.69
12,O=C(CSc1ccc2nnc(-c3ccccc3)n2n1)NCc1ccc2c(c1)OCO2,-71
13,CCOc1ccc(C(=O)N2CCCN(C(=O)c3ccc(OCC)cc3)CC2)cc1,-69.3
14,O=C(c1ccc2c(c1)OCO2)C1CCCN(Cc2ccccc2OC(F)F)C1 (centres unmarked),-16.9
15,O=C(COc1ncnc2cc([N+](=O)[O-])ccc12)N(CCc1ccccc1)Cc1ccccc1,18.9
16,Cc1c(Cl)cccc1NC(=S)NNc1ncc(C(F)(F)F)cc1Cl,4.45
17,O=[N+]([O-])c1nn(-c2ccccc2)n(O)c1=NC1CCN(Cc2ccccc2)CC1,-16
18,COc1cc(Nc2c3c(nc4ccccc24)CCCC3)cc(OC)c1OC,-48.3
